From PubChem BioAssay
The list is not random: actives were taken first. Their share in the collection is about 21%.
CHX counter = affects cycloheximide protein synthesis inhibition readout, counter-screen; max response, %; cell reporter, cycloheximide protein synthesis inhibition counterscreen; actives 12% (n = 300,000); in the data active means max response mostly above about 13%, no sharp cut-off; inactive means mostly below about 14%; further: read at 38.3 µM for the half of the compounds with a filed dose; 0% is about no effect
Pf growth 96h = P. falciparum growth inhibition at 96 hours; P. falciparum luciferase reporter growth, 96 h; Potency, µM (titrated, usually from 28.7 µM), without a hit: at the top dose activity change, negative = inhibition, actives largely listed as inhibitors; actives 6.9% (n = 320,000); active means well fitted inhibition curve with a large enough effect; inconclusive means small, poorly fitted or top-dose-only effect, or another doubt; inactive means no such curve, though single readings can be large or run the other way; further: potency means the concentration at half of the fitted maximal effect; on the % scale 0 is the no-effect control and ±100 the full control effect
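Readout is luminescence from an integrated firefly luciferase in P. falciparum. Red cells, 2% hematocrit and 0.05% parasitemia final, were cultured with compound through two parasite generations (96 hours) at 37 C, 5% CO2.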
Shiga toxin inh = Shiga toxin inhibition; inhibition, % at 38.7 µM; Vero cells, Shiga toxin protein synthesis inhibition reporter; actives 9.2% (n = 290,000); in the data active means inhibition mostly above about 28%, no sharp cut-off; inactive means mostly below about 43%; further: 0% is about no effect
Pf growth 48h = P. falciparum growth inhibition at 48 hours (one generation); actives 5.9% (n = 310,000); AID 504832; P. falciparum luciferase growth in erythrocytes, 48 h; Potency, µM (doses to about 28.7 µM), inactives show at the top dose activity change, negative = inhibition, usual class: inhibitors; active means well fitted inhibition curve with a large enough effect; inconclusive means small, poorly fitted or top-dose-only effect, or another doubt; inactive means no such curve, though single readings can be large or run the other way; further: potency means the concentration at half of the fitted maximal effect; on the % scale 0 is the no-effect control and ±100 the full control effect
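Cell-based growth assay: transgenic P. falciparum expressing firefly luciferase, cultured in red cells within RPMI 1640 containing 0.5% w/v Albumax, 24 mM bicarbonate and gentamycin. A drop in luciferase activity indicates inhibition.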
SARS PLpro yeast = SARS-CoV PLP inhibition in yeast; Potency, µM (doses to about 32.9 µM), for inactives: at the top dose activity, positive = growth rescue, usual class: activators; S. cerevisiae expressing SARS-CoV PLpro, growth rescue; actives 0.19% (n = 330,000); further: potency means the concentration at half of the fitted maximal effect; 0% is about no effect; nearly all actives have a fitted effect of over 55% in size
NS1 inh = influenza NS1 inhibition; Potency, µM (top dose mostly 46.1 µM), for the others: top-dose activity, positive = more growth; actives 0.4% (n = 270,000); AID 2326; further: potency means the concentration at half of the fitted maximal effect; actives are rising curves; nearly all actives have a fitted effect of over 50% in size
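A cell-based growth assay was used: compounds that relieve NS1-induced slow growth of budding yeast raise OD600. Assay medium was yeast nitrogen base with ammonium sulphate and -URA supplement, pH 6.0, with 2% galactose.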
Active calls of the source: *; ? = inconclusive; . = no result shown; [ ] = dose if it differs, or a comment. Unless noted, the call rests on the fitted dose curve.

SMILES	CHX counter	Pf growth 96h	Shiga toxin inh	Pf growth 48h	SARS PLpro yeast	NS1 inh
Fc1ccc(/C=N/n2c(-c3cccs3)n[nH]c2=S)cc1	-3	0%	-10	11%	-25%	17%
Cc1ccccc1OCCC(=O)OCC(=O)NC(=O)c1ccccc1	.	44%	.	-1%	-1%	.
COc1ccc(/C=C/c2cccc[n+]2C)c(O)c1	5	187%	-9	?	13%	-4%
O=C(CN1CCCc2ccccc21)Nc1cc(S(=O)(=O)N2CCCC2)ccc1Cl	.	8.3µM*	.	13µM*	0%	.
Cc1ccccc1Cn1nc(C)c(NC(=O)C2c3ccccc3Oc3ccccc32)c1C	1	?	-12	-1%	-5%	23%
O=c1[nH]c(-c2ccc(O)cc2)nc2scc(-c3cccs3)c12	80*	2%	108*	36%	-2%	3%
Cc1ccc(C)c(N2C(=O)CC(Cc3ccccc3)C2=O)c1 (stereo not drawn)	-1	15µM*	-2	2%	-1%	-2%
CCCCCN(C(=O)CCC(=O)OCc1ccccc1F)c1c(N)n(CCCC)c(=O)[nH]c1=O	.	40%	.	?	-2%	.
Cc1nnc(SCc2ccccc2F)n1NCc1cccs1	24*	.	54	29%	0%	-17%
Cc1ccccc1C(N)c1ccncc1 (stereo not drawn)	-1	5.9µM*	-3	31%	13%	15%
Cc1ccc(Cl)c(OC(=O)C2CSC3(C)CCC(=O)N23)c1 (stereo not drawn)	.	21%	.	-26%	-1%	.
O=C(NCc1ccc2c(c1)OCO2)c1cc(-c2cc(Cl)ccc2O)n[nH]1	2	?	-8	?	1%	14%
CC(C)(C)C1CCc2c(sc(NC(=O)CSc3ncn[nH]3)c2C#N)C1 (stereo not drawn)	14*	-22%	21	-27%	-12%	5%
O=C(CCNS(=O)(=O)c1cccs1)N1CCCCCC1	33*	?	102*	61%	4%	9%
O=C(NC1C2CC3CC(C2)CC1C3)C1CC1 (stereo not drawn)	2	27%	-7	7.4µM*	-11%	-2%
CC(C)c1nnc(NC(=O)c2cc3ccccc3o2)s1	33*	35%	111*	180%	-2%	0%
CC1CCCCN1C(=O)COC(=O)c1cccc(NS(=O)(=O)c2ccccc2)c1 (stereo not drawn)	.	8%	.	12%	18%	.
CCC(C(=O)Nc1cccc(C(F)(F)F)c1)c1ccccc1 (stereo not drawn)	2	?	28	?	-21%	-68%
Cc1ccc(S(=O)(=O)N2CC(O)CC2C(=O)OCC(=O)c2ccccc2Cl)cc1C (stereo not drawn)	-3	52%	-14	32%	-12%	-2%
CCC(C)NC(=O)c1cc(-c2ccc3c(c2)OCO3)on1 (stereo not drawn)	38*	0%	57*	216%	0%	1%
C=CCn1c(COc2ccccc2F)nnc1SCC(=O)NC(=O)NCc1ccco1	-4	5%	-19	.	3%	10%
CCCCN1CCCC1C(=O)Nc1c(C)cc(C)cc1C (stereo not drawn)	.	2.6µM*	.	-25%	.	.
COc1cc(NC(=O)CN2CCCCC2C)c(C)cc1[N+](=O)[O-] (stereo not drawn)	2	?	13	-13%	14%	11%
Cc1nnc(N/N=C/c2ccccc2O)n1N	17*	4%	31*	-2%	-4%	.
O=c1c2oc3ccccc3c2ncn1Cc1ccc(F)cc1	16	?	13	?	1%	.
SMILES	CHX counter	Pf growth 96h	Shiga toxin inh	Pf growth 48h	SARS PLpro yeast	NS1 inh
O=C(O)c1cc(N/N=C/c2cccc3ccccc23)ccc1Cl	103*	63%	114*	215%	2%	14%
CCOc1cc(C(=O)N2CCN(C/C=C/c3ccccc3)CC2)cc(OCC)c1OCC	-4	5.2µM*	-12	.	4%	-6%
Cc1ccccc1NC(=O)Cc1nc(COC(=O)c2ccc(Cl)nc2)cs1	.	?	.	?	-6%	.
NC(=O)c1ccc(NC(=O)c2cccc(Oc3ccccc3)c2)cc1	7	0%	102	-2%	1%	.
C/C(=N/NS(=O)(=O)c1ccc(C(C)(C)C)cc1)c1ccc2c(c1)OCO2	1	62%	-3	54%	-1%	-59%
Cc1ccc(OCc2cc(C(=O)NCCc3cccnc3)no2)cc1C	36*	47%	51*	4%	-3%	-29%
